NS1 inh: qHTS Assay for Inhibitors of Influenza NS1 Protein Function. Potency, µM (titrated, usually from 46.1 µM). 0.4% of 270,000 active. AID 2326, 2010; calls by dose curve; further: actives are rising curves; nearly all actives have a fitted effect of over 50% in size
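S. cerevisiae expressing influenza A NS1, grown in glucose, washed, then diluted 1:100 into pH 6.0 -URA galactose medium with 23 nl compound. Growth recovery read as OD600; NS1-free strain serves as control.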
SARS PLpro yeast: qHTS of Yeast-based Assay for SARS-CoV PLP | S. cerevisiae expressing SARS-CoV PLpro, growth rescue | Potency, µM (highest dose often 32.9 µM), most hits filed as activators | 0.19% of 330,000 active | AID 485353, 2010; calls by dose curve; further: nearly all actives have a fitted effect of over 55% in size
Pf growth 48h: Primary qHTS for delayed death inhibitors of the malarial parasite plastid, 48 hour incubation | P. falciparum luciferase growth in erythrocytes, 48 h | Potency, µM (doses to about 28.7 µM), actives largely listed as inhibitors | 5.9% of 310,000 active | AID 504832, 2011
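Luciferase-expressing P. falciparum in infected erythrocytes (2% hematocrit, 0.1% parasitemia final) in RPMI 1640/0.5% Albumax were exposed to compound for 48 hours at 37 C, 5% CO2; growth read as luminescence.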
RE007 growth inh: qHTS Assay for Inhibitors of the HIV-1 protein Vpr; S. pombe RE007 Vpr strain, BacTiter-Glo ATP luminescence, 24 h; Potency, µM (titrated, usually from 92.2 µM), actives largely listed as inhibitors; 0.21% of 360,000 active; active means well fitted falling curve with a large enough effect; inconclusive means small, poorly fitted or top-dose-only effect; inactive means no such curve, though single readings can be large or run the other way; further: nearly all actives have a fitted effect of over 50% in size
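Fission yeast strain RE007, carrying one chromosomally integrated HIV-1 vpr copy, was seeded at OD 0.01 in PMG+AL medium with 23 nL pinned compound. After 24 h at 30 °C and 99% humidity, viability was read by BacTiter-Glo luminescence.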
Pf growth 96h: Primary qHTS for delayed death inhibitors of the malarial parasite plastid, 96 hour incubation; P. falciparum luciferase reporter growth, 96 h; Potency, µM (series often up to 28.7 µM), usual class: inhibitors; 6.9% of 320,000 active; AID 504834, 2011
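Two parasite generations (96 h, 37 C, 5% CO2) of compound exposure in infected erythrocytes (0.05% parasitemia, 2% hematocrit). Luciferase-reporter P. falciparum; decreased luminescence indicates inhibited growth, aimed at apicoplast-acting delayed death.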
A number is an active result; n = inactive; u = inconclusive; x = no result given; [ ] = remark or other dose. Hits are enriched below; roughly 9.5% of the tested compounds scored in any of these assays. Unless noted, the call rests on the fitted dose curve; in most records, active means well fitted inhibition curve with a large enough effect; inconclusive means small, poorly fitted or top-dose-only effect, or another doubt; inactive means no such curve, though single readings can be large or run the other way.

SMILES | NS1 inh | SARS PLpro yeast | Pf growth 48h | RE007 growth inh | Pf growth 96h
CC1CCC(NC(=O)c2cccc(S(=O)(=O)N3CCN(c4ccccc4)CC3)c2)CC1 (stereo unspecified) | x | n | u | n | n
O=C(NCCCn1ccnc1)c1ccc(N2CCCCC2)c([N+](=O)[O-])c1 | x | n | n | u | u
O=C(O)CNC(=O)[C@H]1NC(C(F)(F)F)(C(F)(F)F)OC1(C(F)(F)F)C(F)(F)F | n | x | x | x | x
N=c1oc2cc(O)ccc2cc1C(=O)Nc1ccccn1 | n | n | n | x | n
Cc1c(C(=O)N2CCN(c3ncccn3)CC2)oc2ccc(Cl)cc12 | x | n[6.58 µM] | n | n | n
CCOC(=O)N1CCN(C(=O)Nc2cccc3ccccc23)CC1 | n | n | n | n | u
COc1ccc(NC(=O)c2ccc(S(=O)(=O)N3CCOCC3)cc2)c(OC)c1 | n | n | n | n | 4.7µM
CC(C)c1ccc(NC(=O)C2(C)Cc3c(-c4ccc(N(C)C)cc4)ccnc3O2)cc1 (stereo unspecified) | x | x | x | n | x
C=C(C)COc1ccc2c(c1)CCC1C2CC[C@]2(C)C(=O)/C(=N/O)CC12 (stereo partly specified) | n | x | x | x | x
COCC(=O)Nc1cc(C)cn(Cc2ccccc2Cl)c1=O | n | n | n | n | 0.083µM
Cc1ccc(-c2nnn(C(C)C(=O)N3c4ccccc4CCc4ccccc43)n2)cc1 (stereo unspecified) | n | n | u | n | 11.7µM
CC(=O)Nc1ccc(OS(=O)(=O)c2ccc([N+](=O)[O-])cc2)cc1 | n | n | 13µM | n | n
CN(CCCNC(=O)c1ccccc1F)CCCNC(=O)c1ccccc1F | n | n | u | n | 9.3µM
CC(C)(CO)NCc1cc(Br)ccc1OCc1ccccc1 | n | n | 10µM | n | x
CC(C)(C)c1ccc(Nc2n[nH]c3ccccc23)cc1 | x | x | x | n | x
CC(=O)c1ccc(N2CCN(C(=O)CCC(=O)Nc3ccc4nc(N5CCN(C)CC5)cc(C)c4c3)CC2)cc1 | n | n | 9.28µM | n | n
CCOC(=O)CNC(=O)CSc1nc(N)cc(N)n1 | n | n | n | n | 10µM
COc1cc(CN2CCNCC2)cc(OC)c1OC | u | n | n | n | n
CN1CCN(C(=O)CN2C(=O)COc3ccc(S(=O)(=O)N4CCOCC4)cc32)CC1 | n | n | n | n | 5.22µM
CC(NC(=O)CSc1ncn[nH]1)c1ccc(Cl)cc1Cl (stereo unspecified) | n | n | n | n | n
N=c1c2c(n(Cc3ccc(Br)cc3)c3c1CCC3)CCCC2 | n | n | 0.093µM | n | 0.033µM
O=S(=O)(c1ccc(Cl)c(NC(=S)N/N=C/c2ccc(O)cc2)c1)N1CCOCC1 | n | n | n | n | 3.29µM
CC1(C)CC(Cc2ccc(C(F)(F)F)cn2)N(C(=O)OC(C)(C)C)C1 (stereo unspecified) | x | x | x | n | x
COc1cc(Cl)ccc1NC(=O)COc1ccccc1C(=O)N1CCN(c2ccc(O)cc2)CC1 | n | n | 5.86µM | n | u
CO[C@H](C(=O)[C@@H](O)[C@@H](C)O)C1Cc2cc3cc(O[C@H]4C[C@@H](O[C@H]5C[C@@H](O)[C@H](O)[C@@H](C)O5)[C@@H](O)[C@@H](C)O4)c(C)c(O)c3c(O)c2C(=O)[C@H]1O[C@H]1C[C@@H](O[C@H]2C[C@@H](O[C@H]3C[C@](C)(O)[C@H](O)[C@@H](C)O3)[C@H](O)[C@@H](C)O2)[C@H](O)[C@@H](C)O1 (stereo partly specified) | x | x | 0.048µM | x | 0.034µM
SMILES | NS1 inh | SARS PLpro yeast | Pf growth 48h | RE007 growth inh | Pf growth 96h
C#CCOCCOCCOCCNc1nc(N2CCN(C(=O)Cn3cc(CC(C)O)nn3)CC2)nc(N2CCN(C(=O)[C@H]([C@@H](C)O)n3cc(CCCCN)nn3)CC2)n1 (stereo partly specified) | x | x | x | n | x
COc1ccccc1/C=C1\SC(=S)N(CCC(=O)Nc2cc(C)on2)C1=O | n | n | n | n | 9.28µM
O=C(CN(C(=O)c1csnn1)c1ccc(Cl)cc1)NCCc1ccccc1 | n | n | 13.1µM | n | u
Cc1cccc(Nc2cc(=O)n(C)c(=O)n2C)c1 | x | x | x | n | x
COc1cccc(CN2CCN(Cc3c(C)nn(C(C)C)c3C)CC2CCO)c1 (stereo unspecified) | n | n | n | n | 10µM
Fc1ccc(NC(=S)Nc2cccnc2)cc1Cl | n | n | 15µM | n | u
Cc1cccc(C)c1NC(=O)c1ccc2sc([C@@H]3O[C@H](CO)[C@H](O)[C@H](O)[C@H]3O)nc2c1 | x | x | x | n[18.4 µM] | x
[O-]/C(=C(\C(=S)Nc1cccc2ccccc12)[n+]1ccccc1)c1ccc(Cl)s1 | u | n | u | n | u
CN(C(=O)C1CCCO1)c1nnc(-c2cnccn2)s1 (stereo unspecified) | n | n | n | n | 3.3µM
CCN(CC)CCCN(C(=O)c1cccc(C)c1)c1nc(-c2ccc(OC)cc2)cs1 | n | n | u | n | 4.1µM
CCc1ccc2nc(NC(=O)c3ccc(N4C(=O)CCC4=O)cc3)sc2c1 | n | n | n | n | n
CCC(=O)NCCSc1c[nH]c2ccccc12 | n | n | n | n | u
COc1ccc2c(c1)sc(=N)n2C | n | n | u | n | 3.7µM
COc1cn(-c2ccccc2)nc1C(=O)OCC(=O)Nc1ccc(C)c(C)c1 | x | n | n | n | n
CC(C)CC(c1nnnn1C1CCCC1)N1CCN(C(=O)c2ccco2)CC1 (stereo unspecified) | n | n | n | n | 9.28µM
C=CC(=O)NC(C)(C)CCN1CCOCC1 | n | n | 0.93µM | n | n
O=C1C2CC=CCC2C(=O)N1c1cccc(OS(=O)(=O)c2ccc3ccccc3c2)c1 (stereo unspecified) | n | n | x | n | 3.3µM
Cc1nc2ccc(C(=O)NCCCn3ccnc3)cn2c1N(C)C(=O)CCc1ccccc1 | x | x | x | n[18.4 µM] | x
Nc1ccn([C@@H]2O[C@H](CNC(=O)[C@@H](Cc3cn(COCc4ccccc4)cn3)NC=O)[C@@H](O)[C@H]2O)c(=O)n1 | x | x | x | n | x
CCn1c(SCC(=O)c2c(N)n(C)c(=O)n(C)c2=O)nnc1-c1ccccc1 | n | n | n | x | n
O=C(O)c1cccc(NC(=O)c2ccc(COc3ccc(Cl)cc3)cc2)c1 | n | n | n | n | n
Cc1ccc(C(=O)Nc2ccccc2C(=O)NCc2ccco2)cc1 | x | n | x | n | x
COc1cc(NC(=O)CSc2ncnc3c2cnn3Cc2ccccc2)cc(OC)c1 | n | n | 11.7µM | n | x
Cn1c(N)c(C(=O)CSc2nnc(NC3CCCCC3)s2)c(=O)n(C)c1=O | x | n | u | n | 1.3µM
COC(=O)C1=C(C)NC2=C(C(=O)c3ccccc32)C1c1cccc(OC)c1 (stereo unspecified) | n | n | n | n | n
O=C(NCCCSc1ccccc1)c1cc(Br)ccc1O | n | n | n | u | n
CCCCC(=O)NC(c1ccc(Cl)cc1)c1ccc2cccnc2c1O (stereo unspecified) | x | x | x | n | x

Screening results as filed in PubChem BioAssay.
